DT40 TDP1 CPT: qHTS for Inhibitors of human tyrosyl-DNA phosphodiesterase 1 (TDP1): qHTS in cells in presence of CPT. chicken DT40 Tdp1-/-;hTDP1 cells + 20 nM CPT, ATP luminescence, 48 h. Potency, µM (titrated, usually from 46.2 µM), for the others: at the top dose activity change, negative = growth inhibition, usual class: inhibitors. AID 686979, 2013. 12% of 420,000 active; also: potency is read from the fitted curve at half-maximal effect; nearly all actives have a fitted effect of over 55% in size
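Chicken DT40 Tdp1-/- cells complemented with human TDP1, 400 cells/well, exposed to compounds plus 20 nM camptothecin for at least 48 h at 37 C; viability read as ATP content by CellTiter-Glo luminescence.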
RORgamma inh: qHTS for inhibitors of ROR gamma transcriptional activity; Nuclear receptor ROR-gamma (Mus musculus), P51450; Drosophila S2 Gal4-RORgamma UAS-luciferase reporter, 20 h; Potency, µM (highest dose often 53.6 µM), for the others: at the top dose activity change, negative = inhibition, usual class: inhibitors; 5.4% of 310,000 active; AID 2551, 2010; also: potency is read from the fitted curve at half-maximal effect; nearly all actives have a fitted effect of over 60% in size
Target sequence (P51450 whole entry, looked up, the tested form may be a part): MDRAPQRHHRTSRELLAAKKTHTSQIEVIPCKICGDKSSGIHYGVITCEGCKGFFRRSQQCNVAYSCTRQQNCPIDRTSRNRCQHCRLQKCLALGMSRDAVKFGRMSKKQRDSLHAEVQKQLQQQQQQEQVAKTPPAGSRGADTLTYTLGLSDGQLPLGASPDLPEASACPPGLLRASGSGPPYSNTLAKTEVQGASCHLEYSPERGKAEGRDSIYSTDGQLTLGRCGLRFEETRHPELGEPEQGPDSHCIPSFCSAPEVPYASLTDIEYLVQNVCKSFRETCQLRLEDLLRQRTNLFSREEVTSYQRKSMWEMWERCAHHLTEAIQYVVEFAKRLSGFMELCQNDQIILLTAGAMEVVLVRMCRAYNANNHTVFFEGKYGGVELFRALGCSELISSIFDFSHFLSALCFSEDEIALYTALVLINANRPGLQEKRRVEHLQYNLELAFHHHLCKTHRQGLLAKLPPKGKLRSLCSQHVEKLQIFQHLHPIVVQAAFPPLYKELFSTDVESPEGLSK
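Using a luciferase readout, inhibitors were identified by reduced reporter activity in Drosophila cells coexpressing a copper-inducible Gal4–ROR gamma fusion and UAS-driven Photinus luciferase, incubated 20 hr after 700 uM copper sulfate.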
IL1B secr inh: qHTS for Inhibitors of Inflammasome Signaling: IL-1-beta AlphaLISA Primary Screen; THP-1 LPS/ATP IL-1B secretion, AlphaLISA, 16 h; stronger effect = lower value; activity change, % at 57.5 µM; 4.7% of 360,000 active; AID 743279, 2014; in the data active = activity change below about -50%; inconclusive = mostly about -30% to -49%
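THP-1 cells pretreated 1 hr with compounds (up to 57.5 uM final), then stimulated with LPS (250 ng/mL final) plus ATP (1.25 mM final); secreted IL-1B measured by AlphaLISA after 16 hr, decreased signal indicating inhibition.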
LDHA inh: qHTS assay for inhibitors of human lactate dehydrogenase; activity change, % (values are at about 110 or 230 µM); L-lactate dehydrogenase A chain (Homo sapiens), P00338; AID 1347041, 2019; 0.15% of 480,000 active; purified LDHA, NADH/diaphorase-resazurin fluorescence; stronger effect = lower value; in the data active = activity change below about -30%; inconclusive = mostly about -25% to -30%;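 also: plate controls were DMSO wells for no effect and wells without enzyme for full effect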
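Resorufin fluorescence (ex540/em590), read at 0 and 20 min after diaphorase/resazurin addition, reports the NADH left after a 5 min room-temperature reaction of 2 nM human LDH5 with 0.06 mM NADH and 0.2 mM pyruvate.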
TDP1 cell noCPT: qHTS for Inhibitors of human tyrosyl-DNA phosphodiesterase 1 (TDP1): qHTS in cells in absence of CPT. DT40 Tdp1-/- hTDP1 cells, no CPT, ATP luminescence, 48 h. Potency, µM (titrated, usually from 46.2 µM), inactives show at the highest dose activity change, negative = growth inhibition, usual class: inhibitors. 15% of 420,000 active. AID 686978, 2013; also: potency is read from the fitted curve at half-maximal effect; nearly all actives have a fitted effect of over 55% in size
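Chicken DT40 Tdp1-/- cells stably complemented with human TDP1 were seeded at 400 cells/well with DMSO in place of 20 nM camptothecin. After compound pinning, cells grew at least 48 hr at 37 °C; viability read by CellTiter-Glo luminescence.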
Gal4-VP16 FLuc: VP16 counterscreen qHTS for inhibitors of ROR gamma transcriptional activity; 3.5% of 310,000 active; Potency, µM (series often up to 53.6 µM), for inactives: top-dose activity, negative = inhibition, hits mostly inhibitors; Drosophila S2 Gal4-VP16 UAS-luciferase, luminescence, 20 h;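 also: Gal4-VP16 expression switched on by copper sulfate through the metallothionein promoter; potency is read from the fitted curve at half-maximal effect; nearly all actives have a fitted effect of over 50% in size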
* hit, by the source's call; i = inactive; ? = inconclusive; / = no result given; [ ] = another dose, or the depositor's remark. Rows were chosen to be rich in hits. Some 18% of all compounds tested hit in one or more screens of this group. Unless noted, calls follow the shape of the dose curve; as a rule, active = well fitted curve in the direction sought with a large enough effect; inconclusive = small, poorly fitted or top-dose-only effect, or another doubt; inactive = no such curve, though single readings can be large; an effect the other way counts as inactive or inconclusive. Unless noted, % is scaled to controls: 0 for no effect and ±100 for the full control effect.

SMILES	DT40 TDP1 CPT	RORgamma inh	IL1B secr inh	LDHA inh	TDP1 cell noCPT	Gal4-VP16 FLuc
O=C1CCCc2nn(-c3ccccc3)c(-c3ccncc3)c21	?	-8%	0	-4	16µM*	-2%
CCN(CC)CCC(c1ccc(N(C)C)cc1)c1c(OC)cc(OC)c2ccc(=O)oc12 (stereo not drawn)	10µM*	-2%	-2	1	13µM*	-5%
O=[N+]([O-])c1ccc(-c2ccn[nH]2)o1	?	?	0	5	-29%	1%
CCCOc1ccc(C(=O)CCN(C)C)cc1	/	/	/	6	/	/
Cc1oc(-c2ccccc2Cl)nc1CS(=O)(=O)CC(=O)N1CCc2ccccc21	/	/	/	-4	/	/
CC1CCC(=NNC(=O)c2ccc(Br)o2)CC1 (stereo not drawn)	/	/	/	1	/	/
CCCN1CNc2c(c(=O)[nH]c(=S)n2CCC(C)(C)C)C1	?	/	/	1	13µM*	/
COc1ccc(C2CC(c3cccs3)=NN2C(=O)CCC(=O)O)cc1 (stereo not drawn)	-8%	-12%[1.91 µM]	5	1	-12%	6%
CCOC(=O)[C@]12CCCC=C1N(Cc1cccc3ccccc13)C(=O)[C@H](CC(=O)NCc1cccs1)C2	?	/	-24	-2	23µM*	/
CNC(=O)C1CCN(CCc2ccncc2)CC1	/	/	/	5	/	/
Cc1sc(NC(=O)C(c2ccccc2)c2ccccc2)c(C#N)c1C	/	/	/	-1	/	/
Cc1ccc(NC(=O)c2sc3nc(N4CCOCC4)c4c(c3c2N)CCCC4)cc1	-9%	/	-23	1	?	/
O=C(CSc1nccc(C(F)(F)F)n1)NC1CCCCCCC1	/	/	/	-12	/	/
COc1cccc(C(=O)CSc2nnc(-c3cc4ccccc4o3)n2C)c1	/	/	/	-1	/	/
N#Cc1ccsc1NC(=O)c1ccccc1Cc1ccccc1	/	/	/	1	/	/
COc1ccc(Cl)cc1NC(=O)N1CCSc2ccccc21	/	/	/	18	/	/
CC(=O)COc1cccc2ccc(/C=C/c3ccc(Br)s3)nc12	21µM*	?	12	-2	?	-6%
Cc1cccc(C)c1-n1c(C)cc(/C=N\Nc2ccc([N+](=O)[O-])cn2)c1C	?	-25%	-22	1	15µM*	-3%
CCOc1cccc(C(=O)Nc2ccc(S(=O)(=O)N(Cc3ccccc3)c3ccccc3)cc2)c1	?	/	/	-5	2.3µM*	/
Cc1ccc(OCC(=O)NNC(=O)CSc2ncc(C#N)c(N)n2)cc1	-12%	0.71µM*	5	-2	-11%	?
COc1ccc(NC(=O)c2cccc(N3C(=O)C4C5C=CC(C6CC56)C4C3=O)c2)cc1 (stereo not drawn)	?	?	0	-10	21µM*	-26%
Cn1nc(C(=O)OC2CCCCCC2)c2ccccc2c1=O	/	/	/	4	/	/
COc1ccc(NC(=O)CSc2nc(Cl)nc3nc[nH]c23)cc1OC	/	/	/	1	/	/
CC(C)Oc1ccc(C(=O)OC(C)C(=O)Nc2nc(-c3cccc([N+](=O)[O-])c3)cs2)cc1 (stereo not drawn)	16µM*	-3%	-3	-6	26µM*	8%
OC(COCc1ccccc1F)Cn1nnc(-c2ccccc2)n1 (stereo not drawn)	/	/	/	2	/	/
SMILES	DT40 TDP1 CPT	RORgamma inh	IL1B secr inh	LDHA inh	TDP1 cell noCPT	Gal4-VP16 FLuc
CC(Cc1cccs1)N(Cc1ccccc1)C(=O)c1cccc(S(=O)(=O)N2CCCC2)c1 (stereo not drawn)	/	/	/	5	/	/
O=C(/C=C/c1ccncc1)c1ccc(NC(=O)c2ccccc2F)cc1	4.1µM*	?	-104*	-12	2.9µM*	?
CC(C)(CC(=O)O)CC(=O)Nc1ccccc1	/	/	/	-18	/	/
COc1ccccc1Nc1nc2c(s1)CCC2	15µM*	?	-11	-2	?	-14%
COc1ccc(OC)c(S(=O)(=O)N/N=C\c2c[nH]c3ccccc23)c1	18µM*	?	i	-7	9.2µM*	-18%
Cc1cc(C)n(-c2nnc3c4ccccc4n(C)c3n2)n1	-12%	3.2µM*	-5	-3	?	?
Cc1cccc(NC(=O)C2(C#N)C(c3ccccc3)C2(C)C(=O)c2ccc(Cl)cc2)c1 (stereo not drawn)	/	/	/	-2	/	/
FC(F)(F)c1cccc(-n2cc(-c3ccccc3)[nH]c2=S)c1	?	2.8µM*	-6	-3	?	?
COc1ccc(C)cc1NC(=O)/C=C/c1ccc2ccccc2n1	/	/	/	0	/	/
O=C(NC(=S)Nc1cccc2ncccc12)c1ccccc1	?	7.9µM*	-14	-1	?	?
CN(C)S(=O)(=O)c1ccc2c(c1)C(=O)c1cc(S(=O)(=O)N(C)C)ccc1CC2	/	/	/	-8	/	/
CC(C)C1N=C(c2ccc3c(c2)OCO3)CC(c2ccccc2O)N1 (stereo not drawn)	5.2µM*	-27%	-19	-1	4.6µM*	-1%
CCOc1ccc(-n2ccnc(SCC(=O)NCc3cccc(OC)c3)c2=O)cc1	18µM*	/	-11	-2	23µM*	/
O=C1c2ccccc2C(=O)C1c1cc2ccccc2cn1	1.8µM*	/	/	0	7.1µM*	/
COc1cccc(Cn2c(CNS(=O)(=O)c3ccc(F)c(Cl)c3)nc3cccnc32)c1	?	/	/	-3	10µM*	/
Clc1sc(C=Nc2cccc3ccccc23)c(Cl)c1Cl	/	/	/	26	/	/
CCOC(=O)CN1C(=O)C(O)(CC(=O)c2cccc(OC)c2)c2ccccc21 (stereo not drawn)	?	22%	17	-8	16µM*	-3%
Cc1ccc(N2CC(C(=O)OCC(=O)c3ccc([N+](=O)[O-])cc3)CC2=O)cc1 (stereo not drawn)	-20%	2%	-74*	2	-3%	2%
CCOC(=O)N1CCN(C(=O)c2ccc3c(Cl)c4c(nc3c2)CCCC4)CC1	?	-5%	-51*	-2	?	9%
Cc1ccc(C2=NC(c3ccccc3)=Nc3ccc(Cl)cc3N2)cc1	?	/	/	-2	23µM*	/
CC(C)n1cc(NC(=O)c2cc(-c3ccccc3)on2)cn1	5.2µM*	20%	18	0	3.7µM*	3%
Cc1cc(C)c2oc(-c3cccc(NC(=O)c4ccc(Br)o4)c3)nc2c1	?	/	/	-1	?	/

Source: PubChem (National Center for Advancing Translational Sciences (NCATS))
